Drawing on article PMC7862700, “An all-to-all approach to the identification of sequence-specific readers for epigenetic DNA modifications on cytosine”, this text covers binding signal for seven sequences.

Holding throughout (experiment): DAPPL (digital affinity profiling via proximity ligation, sequencing); 10 mM Tris-HCl pH 7.5, 50 mM NaCl, 1 mM DTT, 4% glycerol, room temperature, 30 min; GST-TFs on glutathione beads, 16-mer random dsDNA library, 0.1% formaldehyde crosslink after washing; high values mean tight binding
Details in all cases: protein: recombinant; tags: N-terminal GST; dsDNA, one strand shown

One assay addresses T1, ERF (Homo sapiens, UniProt P50548 1-548).
T1 sequence: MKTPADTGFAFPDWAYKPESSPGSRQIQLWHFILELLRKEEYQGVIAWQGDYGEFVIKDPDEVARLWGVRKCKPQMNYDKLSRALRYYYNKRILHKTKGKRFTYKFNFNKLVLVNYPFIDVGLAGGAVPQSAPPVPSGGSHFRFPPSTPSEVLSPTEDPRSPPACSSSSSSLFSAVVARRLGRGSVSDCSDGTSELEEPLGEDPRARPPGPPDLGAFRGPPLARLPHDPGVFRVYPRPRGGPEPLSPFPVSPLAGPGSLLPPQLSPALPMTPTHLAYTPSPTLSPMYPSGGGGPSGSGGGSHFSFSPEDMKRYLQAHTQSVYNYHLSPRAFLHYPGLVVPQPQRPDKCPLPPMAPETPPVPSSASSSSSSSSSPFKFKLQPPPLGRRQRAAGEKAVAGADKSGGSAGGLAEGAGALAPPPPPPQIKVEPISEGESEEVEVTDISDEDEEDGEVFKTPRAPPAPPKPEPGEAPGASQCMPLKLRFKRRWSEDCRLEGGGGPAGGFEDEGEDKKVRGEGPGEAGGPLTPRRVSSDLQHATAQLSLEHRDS
A digest of the protocol: (§1)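 Binding signal is defined as a hexamer's read frequency for one factor over its frequency for the tag-only sample. To obtain reads, GST-fused human transcription factors were expressed in yeast, captured on glutathione beads, barcoded with DNA and pooled with that sample. Pools met 200 nmole of a 16-mer random double-stranded DNA library in Tris/NaCl/DTT/glycerol buffer for 30 min at room temperature before washing, 0.1% formaldehyde crosslinking, proximity ligation (BsaI/T4 ligase, 1 h, 37 °C), PCR and Illumina NextSeq500 sequencing.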

The next assay has as its target T2, ETV3L (Homo sapiens, UniProt Q6ZN32 1-361).
T2 sequence: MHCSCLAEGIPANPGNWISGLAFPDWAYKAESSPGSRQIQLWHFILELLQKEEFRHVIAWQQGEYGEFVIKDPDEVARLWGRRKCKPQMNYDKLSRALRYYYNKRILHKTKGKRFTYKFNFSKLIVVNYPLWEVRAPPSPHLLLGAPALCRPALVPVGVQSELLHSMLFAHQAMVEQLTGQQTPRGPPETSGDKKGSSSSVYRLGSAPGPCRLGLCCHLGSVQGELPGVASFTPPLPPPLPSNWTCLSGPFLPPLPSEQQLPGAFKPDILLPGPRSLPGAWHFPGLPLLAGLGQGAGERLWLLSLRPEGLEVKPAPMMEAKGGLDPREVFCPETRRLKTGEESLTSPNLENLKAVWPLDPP
The essentials: as §1

A further assay deals with T3, ETS2 (Homo sapiens, UniProt P15036 1-469).
T3 sequence: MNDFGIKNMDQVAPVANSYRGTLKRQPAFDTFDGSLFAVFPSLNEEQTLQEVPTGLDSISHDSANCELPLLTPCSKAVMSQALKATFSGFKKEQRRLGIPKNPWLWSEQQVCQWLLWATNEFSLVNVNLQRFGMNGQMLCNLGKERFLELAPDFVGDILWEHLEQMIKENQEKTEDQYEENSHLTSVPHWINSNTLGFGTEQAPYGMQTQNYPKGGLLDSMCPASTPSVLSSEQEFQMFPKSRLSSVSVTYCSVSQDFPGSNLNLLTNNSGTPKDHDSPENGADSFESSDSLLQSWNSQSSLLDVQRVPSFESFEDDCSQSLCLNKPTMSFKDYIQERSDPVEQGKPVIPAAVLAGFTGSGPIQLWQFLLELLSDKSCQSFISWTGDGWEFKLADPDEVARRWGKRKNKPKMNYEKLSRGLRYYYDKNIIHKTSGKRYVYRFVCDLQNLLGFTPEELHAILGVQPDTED
The essentials:
as §1

The target of the next assay is T4, SPDEF (Homo sapiens, UniProt O95238 1-335).
T4 sequence: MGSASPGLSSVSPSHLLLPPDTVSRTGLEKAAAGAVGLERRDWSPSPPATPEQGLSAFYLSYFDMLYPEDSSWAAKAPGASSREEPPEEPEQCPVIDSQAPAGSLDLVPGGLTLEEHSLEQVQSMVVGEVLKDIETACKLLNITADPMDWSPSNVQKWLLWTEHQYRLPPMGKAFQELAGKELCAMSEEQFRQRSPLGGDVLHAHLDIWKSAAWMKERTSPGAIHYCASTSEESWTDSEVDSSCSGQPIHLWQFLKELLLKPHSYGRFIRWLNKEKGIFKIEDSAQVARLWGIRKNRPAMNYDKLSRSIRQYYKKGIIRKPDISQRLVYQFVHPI
The essentials:
as §1

The target in the next assay is T5, ETV7 (Homo sapiens, UniProt Q9Y603 1-341).
T5 sequence: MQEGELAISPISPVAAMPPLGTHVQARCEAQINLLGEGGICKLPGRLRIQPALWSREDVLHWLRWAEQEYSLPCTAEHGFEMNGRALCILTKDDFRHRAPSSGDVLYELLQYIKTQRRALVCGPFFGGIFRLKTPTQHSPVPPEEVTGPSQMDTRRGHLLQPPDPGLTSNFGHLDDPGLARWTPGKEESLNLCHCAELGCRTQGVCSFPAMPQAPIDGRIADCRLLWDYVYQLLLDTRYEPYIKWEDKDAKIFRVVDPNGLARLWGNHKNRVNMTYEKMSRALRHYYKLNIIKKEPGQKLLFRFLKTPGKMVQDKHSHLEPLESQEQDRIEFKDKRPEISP
The essentials: as §1

Another assay has as its target T6, ELF5 (Homo sapiens, UniProt Q9UKW6-2 1-255).
T6 sequence: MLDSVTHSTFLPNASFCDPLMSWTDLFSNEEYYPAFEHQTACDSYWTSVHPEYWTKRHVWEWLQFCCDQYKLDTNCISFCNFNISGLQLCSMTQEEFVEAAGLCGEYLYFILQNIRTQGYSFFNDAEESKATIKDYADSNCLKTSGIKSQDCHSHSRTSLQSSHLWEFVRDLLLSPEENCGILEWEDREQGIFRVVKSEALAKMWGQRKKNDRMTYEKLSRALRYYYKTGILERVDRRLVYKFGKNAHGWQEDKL
The essentials: as §1

The next assay concerns the target T7, ETV3 (Homo sapiens, UniProt P41162-2 1-143).
T7 sequence: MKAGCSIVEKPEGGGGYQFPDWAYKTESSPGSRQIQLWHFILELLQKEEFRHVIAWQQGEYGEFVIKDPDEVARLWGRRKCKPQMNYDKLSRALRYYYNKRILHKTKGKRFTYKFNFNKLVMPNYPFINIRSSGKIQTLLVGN
A digest of the protocol: as §1

For another assay, the target named is ETV6 (Homo sapiens, UniProt P41212 1-452). A digest of the protocol:
as §1

Sequence of ETV6 (P41212 whole entry): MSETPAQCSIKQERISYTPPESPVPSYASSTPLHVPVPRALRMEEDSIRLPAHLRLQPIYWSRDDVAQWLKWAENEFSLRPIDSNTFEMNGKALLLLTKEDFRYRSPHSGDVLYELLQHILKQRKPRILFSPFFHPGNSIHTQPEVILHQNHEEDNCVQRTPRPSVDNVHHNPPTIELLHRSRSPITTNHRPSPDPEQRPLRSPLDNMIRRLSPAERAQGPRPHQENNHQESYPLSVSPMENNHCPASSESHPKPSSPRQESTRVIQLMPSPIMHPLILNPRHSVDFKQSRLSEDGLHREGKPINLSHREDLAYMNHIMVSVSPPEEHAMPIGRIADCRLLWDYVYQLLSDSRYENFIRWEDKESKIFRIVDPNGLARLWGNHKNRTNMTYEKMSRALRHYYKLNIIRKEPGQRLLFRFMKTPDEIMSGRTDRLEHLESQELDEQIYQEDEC

For the sequence CCAAAT, the binding signal is 1.11 fold enrichment (6-mer frequency, TF over GST control) with ERF; 1.02 fold enrichment (6-mer frequency, TF over GST control) with ETV3L; 1.08 fold enrichment (6-mer frequency, TF over GST control) in the assay with ETS2; 1.05 fold enrichment (6-mer frequency, TF over GST control) with SPDEF; 1.06 fold enrichment (6-mer frequency, TF over GST control) with ETV7; 1.01 fold enrichment (6-mer frequency, TF over GST control) in the assay with ELF5. The binding signal in the assay with ETV3 was 1.03 fold enrichment (6-mer frequency, TF over GST control); in the assay with ETV6 it was 1.06 fold enrichment (6-mer frequency, TF over GST control).
As to TGGTTA, the binding signal is 1.05 fold enrichment (6-mer frequency, TF over GST control) with ERF; 1.12 fold enrichment (6-mer frequency, TF over GST control) with ETV3L; 1.07 fold enrichment (6-mer frequency, TF over GST control) with ETS2; 1.07 fold enrichment (6-mer frequency, TF over GST control) in the assay with SPDEF; 1.16 fold enrichment (6-mer frequency, TF over GST control) with ETV7; 1.05 fold enrichment (6-mer frequency, TF over GST control) in the assay with ELF5. For the same sequence, the binding signal was 1.05 fold enrichment (6-mer frequency, TF over GST control) with ETV3 and 1.1 fold enrichment (6-mer frequency, TF over GST control) with ETV6.
As for CGACTA, the binding signal is 1.31 fold enrichment (6-mer frequency, TF over GST control) with ERF; 1.52 fold enrichment (6-mer frequency, TF over GST control) with ETV3L; 1.38 fold enrichment (6-mer frequency, TF over GST control) in the assay with ETS2; 1.37 fold enrichment (6-mer frequency, TF over GST control) in the assay with SPDEF; 1.31 fold enrichment (6-mer frequency, TF over GST control) in the assay with ETV7; 1.34 fold enrichment (6-mer frequency, TF over GST control) with ELF5. The binding signal in the assay with ETV3 was 1.21 fold enrichment (6-mer frequency, TF over GST control); with ETV6 it was 1.28 fold enrichment (6-mer frequency, TF over GST control).
For TTTGTC, the binding signal with ERF was 1.23 fold enrichment (6-mer frequency, TF over GST control); with ETV3L, 1.32 fold enrichment (6-mer frequency, TF over GST control); with ETS2 it was 1.24 fold enrichment (6-mer frequency, TF over GST control); in the assay with SPDEF, 1.14 fold enrichment (6-mer frequency, TF over GST control); with ETV7 it was 1.35 fold enrichment (6-mer frequency, TF over GST control); with ELF5, 1.22 fold enrichment (6-mer frequency, TF over GST control). For the same sequence, the binding signal was 1.29 fold enrichment (6-mer frequency, TF over GST control) in the assay with ETV3 and 1.17 fold enrichment (6-mer frequency, TF over GST control) with ETV6.
For the sequence CGCTAC, the binding signal with ERF was 1.24 fold enrichment (6-mer frequency, TF over GST control); with ETV3L it was 1.17 fold enrichment (6-mer frequency, TF over GST control); in the assay with ETS2, 1.24 fold enrichment (6-mer frequency, TF over GST control); with SPDEF, 1.21 fold enrichment (6-mer frequency, TF over GST control); in the assay with ETV7, 1.2 fold enrichment (6-mer frequency, TF over GST control); with ELF5, 1.16 fold enrichment (6-mer frequency, TF over GST control). Further, the binding signal with ETV3 was 1.16 fold enrichment (6-mer frequency, TF over GST control); with ETV6 it was 1.27 fold enrichment (6-mer frequency, TF over GST control).
With CTTTAA, the binding signal was 1.32 fold enrichment (6-mer frequency, TF over GST control) in the assay with ERF; 1.34 fold enrichment (6-mer frequency, TF over GST control) with ETV3L; 1.33 fold enrichment (6-mer frequency, TF over GST control) in the assay with ETS2; 1.28 fold enrichment (6-mer frequency, TF over GST control) in the assay with SPDEF; 1.2 fold enrichment (6-mer frequency, TF over GST control) in the assay with ETV7; 1.32 fold enrichment (6-mer frequency, TF over GST control) with ELF5. In addition, the binding signal is 1.23 fold enrichment (6-mer frequency, TF over GST control) in the assay with ETV3 and 1.23 fold enrichment (6-mer frequency, TF over GST control) with ETV6.
CTGTCC: the binding signal in the assay with ERF is 1.28 fold enrichment (6-mer frequency, TF over GST control); with ETV3L, 1.13 fold enrichment (6-mer frequency, TF over GST control); in the assay with ETS2, 1.33 fold enrichment (6-mer frequency, TF over GST control); with SPDEF it was 1.27 fold enrichment (6-mer frequency, TF over GST control); with ETV7, 1.28 fold enrichment (6-mer frequency, TF over GST control); with ELF5 it was 1.3 fold enrichment (6-mer frequency, TF over GST control). Also, the binding signal is 1.14 fold enrichment (6-mer frequency, TF over GST control) with ETV3 and 1.26 fold enrichment (6-mer frequency, TF over GST control) with ETV6.
